From PubChem
D1 PAM: human D1 dopamine receptor positive modulation; P21728; HEK293 TREx D1 cells, calcium flux, dopamine EC20 potentiation; potentiation, % at 10 µM; 360,000 compounds, 0.036% hits; AID 504651; in the data active means potentiation above about 30%
Target sequence (P21728 whole entry, looked up): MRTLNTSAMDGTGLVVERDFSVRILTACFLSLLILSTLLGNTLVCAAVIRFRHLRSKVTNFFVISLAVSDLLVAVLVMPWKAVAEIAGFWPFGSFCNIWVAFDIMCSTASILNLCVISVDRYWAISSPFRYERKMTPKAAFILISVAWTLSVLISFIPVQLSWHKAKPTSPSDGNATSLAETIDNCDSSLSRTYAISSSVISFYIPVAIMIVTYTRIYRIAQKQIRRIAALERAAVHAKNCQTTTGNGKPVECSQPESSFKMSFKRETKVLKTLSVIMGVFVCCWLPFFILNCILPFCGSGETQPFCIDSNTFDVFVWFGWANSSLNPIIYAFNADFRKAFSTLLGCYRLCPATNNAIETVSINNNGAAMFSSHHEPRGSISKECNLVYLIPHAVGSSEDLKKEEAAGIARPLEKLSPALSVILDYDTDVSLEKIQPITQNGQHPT
D1 agonist: activates the human D1 dopamine receptor; activation, % at 2 µM; AID 504660; HEK293 T-REx D1 cells, calcium flux, agonist mode; 360,000 compounds, 1% hits; P21728; in the data active means activation above about 30%
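Agonism was scored from calcium flux recorded over 180 s (1 read/s) after pintool compound addition, following a 10-cycle baseline. Cells were inducible force-coupled HEK293 TREx D1, plated overnight at 30 C and loaded with no-wash calcium dye.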
D3 antag: antagonists of human D3 dopamine receptor | D3R cells, DiscoveRx beta-arrestin luminescence, antagonist mode; stronger effect = lower value | max response, negative = inhibition, % | 360,000 compounds, 2.5% hits | AID 652054; in the data active means max response below about -50%
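Cells plated overnight at 1500 cells/well, then exposed to library compounds with dopamine controls for 90 minutes at 37 degrees C. DiscoveRx reagent added for 30–60 minutes at room temperature; luminescence read, quantitative HTS format.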
D3 ag: activates the human D3 dopamine receptor. P35462. D3R DiscoveRx beta-arrestin cells, luminescence, 90 min. max activation, %. 410,000 compounds, 0.58% hits; in the data active means max activation above about 30%
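Agonist mode: compounds and dopamine controls were applied to plated cells for 90 min at 37 degrees C after an overnight attachment at 1500 cells/well. Luminescent read-out followed 30 - 60 minutes at room temperature with DiscoveRx detection reagent.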
D1 antag: human D1 dopamine receptor antagonism | P21728 | HEK293 TREx D1 cells, calcium flux, dopamine EC80; stronger effect = lower value | activity change, negative = inhibition, % at 10 µM | 360,000 compounds, 3.2% hits; in the data active means activity change below about -30%
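Compound effects on dopamine-evoked calcium signalling were measured in tetracycline-induced HEK293 Trex D1 cells. Dopamine at EC80 followed a 180 s compound pre-read, and fluorescence was tracked kinetically for 180 s more.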
Hits are given with their value; . = inactive; / = not tested or not shown; ! = not active in a repeat. Rows were chosen to be rich in hits. Some 6.1% of all compounds tested hit in one or more screens of this group.

SMILES | D1 PAM | D1 agonist | D3 antag | D3 ag | D1 antag
O=C(Nn1c(O)c(C=C2N=c3ccccc3=N2)sc1=S)c1cccc(Cl)c1 | . | . | -53 | . | .
CCC(Sc1nnc(C)n2c1cc1occc12)C(=O)Nc1ccccc1OC (configuration not stated) | . | . | / | . | .
Cc1ccc(NC(=S)NNC(=O)c2cn(C)nc2C)cc1 | . | . | -66.9 | . | .
Cc1ccc(C=C(C#N)C(=O)c2ccccc2)cc1 | / | / | . | . | /
COc1ccc(Cn2ccnc2SCC(=O)Nc2cc(C(F)(F)F)ccc2Cl)cc1 | . | . | / | . | .
COc1ccc(NC(=O)NC2COc3ccccc3C2)cc1Cl (configuration not stated) | . | . | / | . | .
N#Cc1nc(COc2ccc(F)cc2)oc1N1CCN(Cc2ccccc2)CC1 | . | . | . | . | .
COCc1ccc(-c2c(-c3ccsc3)oc(=O)c3cc(OC)c(OC)cc23)cc1 | / | / | . | 42 | /
Cn1c(=O)[nH]c(=O)c2c1nc(SCCN1CCOCC1)n2Cc1ccccc1 | . | . | -69.9 | . | .
c1ccc(Nc2nc(N3CCNCC3)nc(N3CCOCC3)n2)cc1 | . | . | -79 | . | .
C/C(=N\NC(=O)c1nnn(-c2nonc2N)c1-c1ccccc1)c1ccco1 | . | 66 | . | . | .
CCCCOC(=O)c1ccc(NC(=O)c2ccc3c(c2)CCCN3S(C)(=O)=O)cc1 | . | . | / | . | .
O=C(C(c1ccccc1)N1CCOCC1)N1CCOCC1 (configuration not stated) | . | . | . | . | .
Cc1ccn2c(Nc3ccccc3C)c(-c3ccccn3)nc2c1 | . | . | -59.4 | . | .
CC(C)=CCN1CCN(CCC2=C(C)CCCC2(C)C)CC1CCO (configuration not stated) | . | . | -90 | . | .
O=C(C1CCN(c2ncnc3c2nc2n3CCCCC2)CC1)N1CCN(c2cccc(Cl)c2)CC1 | . | . | . | . | -31!
CN(Cc1cn(-c2ccccc2)nc1-c1cc2ccccc2o1)C(=O)CCC(=O)O | . | . | . | 46 | .
CC1=C(C(=O)Nc2cccnc2)C(c2ccccc2)n2nc(SCc3ccccc3F)nc2N1 (configuration not stated) | . | . | / | . | .
CCC(=O)N1CCc2cc(S(=O)(=O)NCCC(=O)NCc3ccc(C)cc3)ccc21 | . | . | / | . | .
Cc1cc(C(F)F)n2nc(C(=O)Nc3ccc(F)cc3F)nc2n1 | . | . | -54 | . | .
CCOc1ccc(/C=C/c2nc(C#N)c(N(C)C)o2)cc1 | . | . | / | . | .
COc1cc(/C=C/c2ccc3cccc(O)c3n2)cc(OC)c1OC | . | . | -64 | . | .
Cc1ccc(C)c(NC(=S)Nc2cccnc2)c1 | . | . | . | . | .
Cc1cccc(C)c1NS(=O)(=O)c1ccc(NC(=O)c2ccc(Cl)c([N+](=O)[O-])c2)cc1 | . | . | -78.1 | . | .
CC1CCc2c(sc(NC(=O)c3cc4nc(-c5ccc(Cl)cc5)cc(C(F)(F)F)n4n3)c2C#N)C1 (configuration not stated) | . | . | / | . | .
SMILES | D1 PAM | D1 agonist | D3 antag | D3 ag | D1 antag
CCOc1ccc(C(=O)Oc2c(Sc3ccccc3)c(C)nn2C(C)(C)C)cc1OCC | . | . | / | . | .
CS(=O)(=O)NCCCNc1ccc(C(F)(F)F)cc1[N+](=O)[O-] | . | . | . | . | .
CC(=O)c1cccc(NC(=O)CCn2nc(C)c(S(=O)(=O)N(C)C)c2C)c1 | . | . | / | . | -47
CCC(=O)OCc1cnc(C)c2oc(=O)c(C(=O)Nc3ccccc3C(F)(F)F)cc12 | . | . | / | . | .
COc1ccc(-c2ccc3c(N)c(C(=O)Nc4cccc(C)c4)sc3n2)cc1 | . | . | / | . | .
O=C(c1ccc(Cn2cc(Br)cn2)cc1)N1N=C(C(F)F)CC1(O)C(F)F (configuration not stated) | . | 48 | . | . | .
CCO[C@@H]1OC(C(=O)NC2CC2)=C[C@H](c2c[nH]c3ccccc23)[C@H]1CCCO | . | . | -65 | . | .
COc1ccc(C)cc1Nc1n[n+](-c2ccccc2)c(-c2ccc(N(C)C)cc2)s1 | . | . | . | . | -57
CCOC(=O)c1ccc(N2CCN(c3cc(C)ccc3C)CC2)c(NC(=O)Nc2ccccc2)c1 | . | . | / | . | .
COC(=O)C1CCN(Cc2cc(=O)oc3cc(OC)ccc23)CC1 | . | . | . | 34 | .
CC[C@@]1(C(=O)OC)N[C@H](CN(C)S(=O)(=O)c2ccc(C(C)(C)C)cc2)[C@@H]2C(=O)N(C)C(=O)[C@@H]21 | / | / | . | 41.0 | /
CCC1CCCCN1CCCNC(=O)c1cc2c(=O)[nH]c3ccccc3c2n1C (configuration not stated) | . | . | . | . | .
CCOC(=O)c1c(C)n(C)c2ccc(OCC(O)CN(CC)CC)cc12 (configuration not stated) | / | . | -54 | . | .
Cc1cccc(Nc2nc(C#N)nc(NC3CCCC3)n2)c1 | . | . | / | / | .
CC[C@@]1(c2ccccc2)NC(=O)N(C)C1=O | / | / | / | . | /
CN=c1scc(-c2ccc(OC)cc2)n1/N=C(\C)c1cccnc1 | . | . | . | 34.9 | -54.7
O=C(Cc1ccccc1)NCCC1=CCCCC1 | . | . | . | . | .
O=C(CCN1C(=O)COc2ccccc21)NCCN1CCc2ccccc2C1 | . | . | -62 | . | .
COC(=O)c1cc(C#N)c(N2CCN(C)CC2)nc1C | . | . | . | . | .
COc1ccc(C(=O)Oc2ccc(/C=N/O)cc2)cc1 | . | . | . | . | -35
COc1cccc(Cn2c(=O)cc(C)c3c(C)nn(-c4ccc(C)cc4)c32)c1 | . | . | / | . | .
CCn1c(SCC(=O)Nc2cc(C)ccc2F)nnc1-c1ccccc1O | . | . | / | . | .
Cc1ccsc1C(=O)N1CC=C(c2ccccc2)CC1 | . | . | . | . | -31
CCn1c(/C=C/c2ccccc2C)nc2ccccc2c1=O | . | . | . | . | .
CO/N=C1\CN(c2nc3c(cc2F)c(=O)c(C(=O)O)cn3C2CC2)CC1CN (configuration not stated) | / | / | / | . | /
O=[N+]([O-])c1ccc(CN2CCN(c3ccc([N+](=O)[O-])cc3)CC2)cc1 | . | . | . | . | .
CC1CCC2(CC1)NC(=O)N(CC(=O)N(Cc1ccccc1)C(C)(C)C)C2=O (configuration not stated) | . | . | . | . | .
CC(C)(C)OC(=O)C[C@@H]1C/C=C\C[C@@H](CC(=O)N(CCO)Cc2ccccc2)C(=O)NCCOC1=O | / | / | -123 | . | /
